# Experimental data from PubChem BioAssay (NCI).
# Where “and” joins values, the source holds several entries; their conditions need not be identical. Identical values can stand only once. This is part of a sample that, as a whole, favours compounds with a hit. Of some 79,000 tested, about 15% had one in any assay. Unmarked numbers belong to inactive results. Calls of active or inactive are those of the source. Cut-off read from the data, not from the text of the source: active = growth inhibition above about 70%; inactive = the rest.
# Tests used:
# [1] = NCI Yeast Anticancer Drug Screen. Data for the rad50 strain (AID 155);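 note: 0% = growth of vehicle-only cultures of the same strain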; details: S. cerevisiae rad50 strain growth inhibition, stronger effect = higher value; at 50.0 µM unless noted
# Summary of the method: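 Relative growth inhibition (compound vs vehicle) was measured in yeast with a defined repair-gene alteration.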
# [2] = NCI Yeast Anticancer Drug Screen. Data for the mec2-1 strain (AID 157); details: S. cerevisiae mec2-1 strain, stronger effect = higher value; at 50.0 µM unless noted
# Summary of the method: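 Yeast mec2-1 mutant treated with compound. Readout: growth inhibition vs vehicle controls.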
# [3] = NCI Yeast Anticancer Drug Screen. Data for the sgs1 mgt1 strain (AID 161);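 note: 0% = growth of cultures given vehicle only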; details: S. cerevisiae sgs1 mgt1 strain, stronger effect = higher value; at 50.0 µM unless noted
# Summary of the method: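 Genetically altered yeast, compound exposure, growth inhibition relative to vehicle.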
# [4] = NCI Yeast Anticancer Drug Screen. Data for the cln2 rad14 strain (AID 165);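 note: 0% = growth equal to vehicle treated cultures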; details: S. cerevisiae cln2 rad14 strain, stronger effect = higher value; at 50.0 µM unless noted
# Summary of the method: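 cln2 rad14 yeast strain; compound exposure; growth inhibition read vs vehicle controls.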
# [5] = NCI Yeast Anticancer Drug Screen. Data for the bub3 strain (AID 167); details: S. cerevisiae bub3 mutant strain, stronger effect = higher value; at 50.0 µM unless noted
# Summary of the method: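 Screening used yeast with an engineered genetic alteration affecting cell cycle control. Compound-exposed cultures were compared with vehicle cultures, and reduced growth was taken as inhibition.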
# [6] = NCI Yeast Anticancer Drug Screen. Data for the mlh1 rad18 strain (AID 175); details: S. cerevisiae mlh1 rad18 strain growth inhibition, stronger effect = higher value; at 50.0 µM unless noted
# Summary of the method: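 Yeast w/ defined DNA-repair lesions; compound exposure; growth vs vehicle controls → % inhibition.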
Compound,growth inhibition [1],growth inhibition [2],growth inhibition [3],growth inhibition [4],growth inhibition [5],growth inhibition [6]
COc1c(OC(C)=O)c(OC(C)=O)cc2c1-c1ccc(SC)c(=O)cc1C(NC(C)=O)CC2 (centres undefined),23.2%,3.5%,-28.8%,-24.6%,-33.8%,
CC(=O)Nc1cc(C)cc(CO)c1C,13.6%,-3.05%,-10.1%,-23.6%,-1.15%,
Oc1cc(Cl)cc2cccnc12,87.8% (active),91.5% (active),88.8% (active),91.6% (active),90% (active),
CO/N=C(/NC(=O)OC)c1ccccc1,10.8%,18.4%,-5%,-20.2%,14.4%,
C/C(=N\NC(=S)N1CCN(c2ccccn2)CC1)c1cccc(C)n1,90.3% (active),92.7% (active),91.8% (active),91.3% (active),89.5% (active),
O=C(/C=C\c1ccc(Cl)c(Cl)c1)/C=C/c1ccc(Cl)c(Cl)c1,25.5%,4.75%,26.4%,9.55%,39%,
O=C(CCC/C(CC(=O)c1ccc(Br)cc1)=N\O)Nc1ccccc1,52.9%,25.8%,17.8%,19.6%,28.7%,
COC1=CC2CC(C#N)C2(OC)C=C1 (centres undefined),-10.8%,5.75%,-4.7%,-18.2%,-17.4%,
O=CC(CO)C(C=O)n1ncc2ccccc21 (centres undefined),30.2%,7.7%,28.3%,9.55%,13.3%,
O=C1C=C(C2=CC(=O)c3cccc(O)c3C2=O)C(=O)c2c(O)cccc21,-32.5%,-13%,-9.9%,-46%,-8.5%,
C/C(=N\NC(=S)N1CCCCCC1)c1nccnc1C,85.7% (active),90.5% (active),89.7% (active),86.5% (active),87.4% (active),
C[Si](C)(C)OC1CC(=O)OC1n1cc(F)c(=O)[nH]c1=O (centres undefined),56.8%,81.6% (active),75.8% (active),-1.15%,21.8%,
C/C(N=NC(=S)N1CC2CCC(CC2)C1)=C1\C=CC=CN1O,80.3% (active),85.7% (active),82.2% (active),69.5%,78% (active),
CC(=O)OC[C@@]12C[C@H]3C(=O)C(C)(C)C[C@H]3[C@]1(C)[C@@H](OC(C)=O)[C@]1(O)[C@H]([C@@H](OC(=O)c3ccccc3)[C@@H](C)[C@H]1OC(C)=O)[C@H]2OC(C)=O,-13.6%,-26.9%,3.25%,-3.25%,10.8%,
C[C@H]1CC(=O)[C@@]2(O)C#C/C=C\C#C[C@@H]3Nc4c(cc(O)c5c4C(=O)c4ccccc4C5=O)[C@]24O[C@]314,78% (active),82% (active),85.2% (active),86.9% (active),85.8% (active),
CC(O)COC(C)C (centres undefined),8.55%,-5.7%,17.7%,2.85%,-1.85%,
COc1ccc2oc(=N)c(C(=O)Nc3ccccc3)cc2c1,24.2%,20.1%,-10.5%,4.9%,-4.85%,
CCN(CCNS(C)(=O)=O)c1ccc(N)c(C)c1,-15.3% and -11.2%,-17.2% and -6.1%,-23.1% and -14.5%,1.5% and -19.1%,-17.9% and 1.95%,
Nc1nc(Cl)c(C=O)c(NCC2(CO)CC(CCc3ccccc3)C2)n1 (centres undefined),15.4%,9.95%,-32.8%,-2.2%,-22%,
CCCCC/C(C=O)=C\c1ccccc1,38.5%,15.8%,39.5%,-12.2%,18%,38%
C=CCc1cc(-c2cc(CC=C)c(O)c(CN(CC)CC)c2)cc(CN(CC)CC)c1O,-9%,-5.2%,-20%,-18%,-12.1%,
C=C(c1c(C)cccc1OC(C)=O)c1c(C)cccc1OC(C)=O,-8.8%,-10.6%,-0.6%,-9.1%,17.3%,
O=c1[nH]c(-c2ccccc2)nc2nc3ccc([N+](=O)[O-])cc3[n+]([O-])c12,19.9%,-2%,-1.75%,-7.55%,-1%,7%
C=CCS(=O)(=O)CC=C,23.9%,-12.5%,-7.3%,3%,-15.6%,17.9%
NC(=O)CCCO,6.1%,-2.65%,-3.25%,6.6%,3.25%,2.4%
